Calls of active or inactive are those of the source. Rule for the calls: active = hit-call score of the fitted dose curve at least 0.9, where 1 is the maximum; inactive = score below 0.9.
Tests used:
[1] = read-out: Cytochrome P450 (CYP1A1), CYP1A1 (gene 1543); experiment: LTEA_HepaRG_CYP1A1: Life Technologies and Expression Analysis (LTEA) Assay for Cytochrome P450 (CYP1A1) using HepaRG (AID 2283454); details: mRNA level, 48 h; actives raise or lower the signal
Method in brief: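 Using HepaRG cultures with 0.5% DMSO as vehicle, eight-concentration exposures (max 100 uM) lasted 48 h. Transcript levels were measured by TaqMan qRT-PCR and normalized to ACTB, GAPDH and POLR2A.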

[2] = read-out: CFLAR gene, CFLAR (gene 8837); experiment: LTEA_HepaRG_CFLAR: Life Technologies and Expression Analysis (LTEA) Assay for CFLAR gene using HepaRG (AID 2283455); details: mRNA level, 48 h; actives raise or lower the signal
Method in brief: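 Gain- or loss-of-signal changes in CFLAR transcript were fitted bidirectionally relative to 0.5% DMSO. Cells (HepaRG, duplicate wells) were dosed for 48 h across eight half-log concentrations topping at 100 uM; quantitation by TaqMan qRT-PCR.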

[3] = read-out: Forkhead box O1 (FOXO1), FOXO1 (gene 2308); experiment: LTEA_HepaRG_FOXO1: Life Technologies and Expression Analysis (LTEA) Assay for Forkhead box O1 (FOXO1) using HepaRG (AID 2283456); details: mRNA level, 48 h; actives raise or lower the signal
Method in brief: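 Using one lot of HepaRG hepatic cells kept in 0.5% DMSO, the team applied test chemicals in duplicate, half-log dilutions from 100 uM, for 48 h. Expression, normalised to ACTB/GAPDH/POLR2A, was compared with vehicle in either direction.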

[4] = read-out: growth arrest and DNA damage 45 (GADD45A), GADD45A (gene 1647); experiment: LTEA_HepaRG_GADD45A: Life Technologies and Expression Analysis (LTEA) Assay for growth arrest and DNA damage 45 (GADD45A) using HepaRG (AID 2283458); details: mRNA level, 48 h; actives raise or lower the signal
Method in brief: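 HepaRG, 48 h exposure, 8 conc. (top 100 uM, half-log steps), 0.5% DMSO vehicle, duplicates. Read-out: qRT-PCR mRNA level, housekeeping-normalized (ACTB/GAPDH/POLR2A). Curves fit bidirectionally vs DMSO baseline.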

[5] = read-out: Forkhead box O3 (FOXO3), FOXO3 (gene 2309); experiment: LTEA_HepaRG_FOXO3: Life Technologies and Expression Analysis (LTEA) Assay for Forkhead box O3 (FOXO3) using HepaRG (AID 2283459); details: mRNA level, 48 h; actives raise or lower the signal
Method in brief: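 Gene-expression endpoint: FOXO3 transcript level by qRT-PCR in HepaRG cultures treated 48 h with chemicals up to 100 uM (half-log, 0.5% DMSO vehicle).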

[6] = read-out: ABC Transporter (ABCB1), ABCB1 (gene 5243); experiment: LTEA_HepaRG_ABCB1: Life Technologies and Expression Analysis (LTEA) Assay for ABC Transporter (ABCB1) using HepaRG (AID 2283460); details: mRNA level, 48 h; actives raise or lower the signal
Method in brief: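 Human liver HepaRG line treated 48 h with up to 100 uM compound (eight half-log points, 0.5% DMSO); ABCB1 mRNA change fitted bidirectionally against DMSO controls.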

[7] = read-out: ABC Transporter (ABCC3), ABCC3 (gene 8714); experiment: LTEA_HepaRG_ABCC3: Life Technologies and Expression Analysis (LTEA) Assay for ABC Transporter (ABCC3) using HepaRG (AID 2283462); details: mRNA level, 48 h; actives raise or lower the signal
Method in brief: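 Transcriptional change of ABCC3 in HepaRG after 48 h treatment, determined by qRT-PCR normalized to endogenous controls. Concentrations spanned eight half-log steps to 100 uM in 0.5% DMSO.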

[8] = CEETOX_H295R_TESTO: CeeTox H295R High-throughput Steroidogenesis Assay for Testosterone (TESTO) (AID 2283457); details: actives raise or lower the signal;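 for AC50: cells exposed to chemicals for 48 h before medium collection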
Description: CEETOX_H295R is a cell-based, multiplexed-readout assay that uses H295R, a human adrenal gland cell line, with measurements taken at 48 hours after chemical dosing in a 96-well plate.CEETOX_H295R_TESTO is one of 23 assay component(s) measured or calculated from the CEETOX_H295R assay. It is designed to make measurements of hormone induction, a form of inducible reporter, as detected with […] by HPLC-MS-MS technology.Data from the assay component CEETOX_H295R_TESTO was analyzed into 1 assay endpoint. This assay endpoint, CEETOX_H295R_TESTO, was analyzed with bidirectional fitting relative to DMSO as the negative control and baseline of activity. Using a type of inducible reporter, gain or loss-of-signal activity using HPLC-MS-MS was used to understand synthesis of Testosterone in H295R cell line at 48hr of chemical exposure. To generalize the intended target to other relatable targets, this assay endpoint is annotated to the steroid hormone intended target family, where the subfamily is androgens.
Cell culture and media preparation procedures were conducted in accordance with OECD Test No. 456 guidelines, with minor modifications. H295R cells (ATCC CRL-2128) were expanded for 5 passages and frozen in batches in liquid nitrogen. Prior to the steroidogenesis assay, H295R cells were thawed and passed at least 4 times. The maximum passage was 10. Cells were maintained in a 1:1 mixture of DMEM/F12 supplemented with 5ml/L ITS+ Premix (BD Bioscience) and 12.5 ml/L Nu-Serum (BD Bioscience). After seeding cells into 96-well plates at 50-60% confluency, cells were allowed to adhere overnight. […] Test chemicals were incubated for 48 hours, then the medium was removed and split into 2 vials containing approximately 75uL each, and stored at -80 C prior to hormone analysis. For steroid quantification, media samples were shipped to OpAns, LLC (Durham, NC) on dry ice, and samples were thawed to room temperature prior to liquid-liquid extraction. Steroid hormones were extracted from media samples using methyl tertbutyl ether (MTBE). An extra derivatization with dansyl chloride was included for estrogen (estrone and estradiol) detection only. Steroid hormones were separated by HPLC, eluted using a reverse phase C18 gradient with electrospray positive ionization, followed by quantification by tandem mass spectrometry (MS/MS). Data were acquired on a MassHunter Workstation Acquisition version B03.01 (Agilent Technologies, Inc.) and processed using MassHunter Quantitative Analysis for QQQ. Accuracy was determined for each hormone analyte from 3 standards to determine upper and lower limits of quantification (ULOQ and LLOQ, respectively) using a 7-point standard curve. Precision and accuracy of the extraction and quantification methods were calculated as the percent relative standard deviation (%RSD) of the spiked standards and percent spiked standard recovered, respectively. […] Test medium was removed following chemical exposure, and cell viability was evaluated in the same wells by MTT. MTT procedures were as follows: after removal of test medium, 500 uL of 0.5 mg/ml of 3-[4,5-dimethylthiazol-2-y]2,5-diphenyltetrazoliumbromide solution was added to the cells. Following a 4-hour incubation at 37 C and 5% CO2 to allow formazan-crystal formation, the MTT solution was removed and blue formazan salt crystals were solubilized using 500uL anhydrous isopropanol with shaking for 20 minutes. Absorbance was read at 570 and 650nm using a Packard Fusion microplate reader. Background correction of absorbance units was used to determine percent change relative to controls. […] When a test chemical reduced cell viability to 20% - 70%, the test chemical was diluted 10-fold and re-evaluated, but if cell viability was <20%, then the test chemical was diluted 100-fold and re-evaluated. Test chemical dilutions were made until cell viability was >/=70%. MTT assays were also conducted for duplicates of all concentrations of chemicals tested in concentration-response studies. […]

[9] = read-out: ABC Transporter (ABCB11), ABCB11 (gene 8647); experiment: LTEA_HepaRG_ABCB11: Life Technologies and Expression Analysis (LTEA) Assay for ABC Transporter (ABCB11) using HepaRG (AID 2283463); details: mRNA level, 48 h; actives raise or lower the signal
Method in brief: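 Using HepaRG cultures held in 0.5% DMSO, chemicals were tested at half-log dilutions from 100 uM for 48 h. Induction or suppression of ABCB11 mRNA, normalized to ACTB, GAPDH and POLR2A, was fitted bidirectionally against vehicle.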

O=P(Oc1ccccc1)(Oc1ccccc1)Oc1ccccc1
AC50 [1]: 26 µM (active)
outcome [2]: inactive
outcome [3]: inactive
outcome [4]: inactive
outcome [5]: inactive
AC50 [6]: 5.73 µM (active)
outcome [7]: inactive

Cc1cccc(N)c1
AC50 [1]: 50.2 µM (active)
outcome [2]: inactive
outcome [3]: inactive
outcome [4]: inactive
outcome [5]: inactive
outcome [6]: inactive
outcome [7]: inactive

CCOP(=S)(Oc1ccc([N+](=O)[O-])cc1)c1ccccc1 (stereo unspecified)
AC50 [1]: 14.3 µM (active)
outcome [2]: inactive
outcome [3]: inactive
outcome [4]: inactive
outcome [5]: inactive
AC50 [6]: 4.56 µM (active)
outcome [7]: inactive

c1cc2c3c(cccc3c1)CC2
AC50 [1]: 72.4 µM (active)
outcome [2]: inactive
outcome [3]: inactive
outcome [4]: inactive
outcome [5]: inactive
outcome [6]: inactive
outcome [7]: inactive

CCC1(c2ccccc2)C(=O)N=C(O)NC1=O (stereo unspecified)
AC50 [1]: 64.3 µM (active)
outcome [2]: inactive
outcome [3]: inactive
outcome [4]: inactive
outcome [5]: inactive
outcome [6]: inactive
outcome [7]: inactive

CCCCN(CCCC)N=O
outcome [1]: inactive
outcome [2]: inactive
outcome [3]: inactive
outcome [4]: inactive
outcome [5]: inactive
outcome [6]: inactive
outcome [7]: inactive

CSC(C)(C)C=NO
outcome [1]: inactive
outcome [2]: inactive
outcome [3]: inactive
outcome [4]: inactive
outcome [5]: inactive
outcome [6]: inactive
outcome [7]: inactive

Nc1ccc([N+](=O)[O-])cc1Cl
outcome [8]: inactive

CCCCN(CCCC)SN(C)C(=O)Oc1cccc2c1OC(C)(C)C2
AC50 [1]: 50 µM (active)
outcome [2]: inactive
outcome [3]: inactive
outcome [4]: inactive
outcome [5]: inactive
AC50 [6]: 23.2 µM (active)
outcome [7]: inactive

COP(N)(=S)OC
outcome [8]: inactive

ClC(Cl)=C(c1ccc(Cl)cc1)c1ccccc1Cl
outcome [8]: inactive

CC(=O)c1ccc(-c2ccccc2)cc1
AC50 [8]: 19.1 µM (active)

CCOS(=O)(=O)OCC
outcome [1]: inactive
outcome [2]: inactive
outcome [3]: inactive
outcome [4]: inactive
outcome [5]: inactive
outcome [6]: inactive
outcome [7]: inactive

Nc1cc2c3c(c1)C(c1ccccc1)=N[C@@H](NC(=O)c1cccnc1)C(=O)N3CC2
AC50 [1]: 31.8 µM (active)
outcome [2]: inactive
outcome [3]: inactive
outcome [4]: inactive
outcome [5]: inactive
AC50 [6]: 18.5 µM (active)
outcome [7]: inactive

O=C(O)C(Cl)Cl
outcome [1]: inactive
outcome [2]: inactive
outcome [3]: inactive
outcome [4]: inactive
outcome [5]: inactive
outcome [6]: inactive
outcome [7]: inactive

Nc1ccc2ccccc2c1
AC50 [1]: 23.5 µM (active)
outcome [2]: inactive
outcome [3]: inactive
outcome [4]: inactive
outcome [5]: inactive
outcome [6]: inactive
outcome [7]: inactive

Cc1ccc(N)cc1N
AC50 [1]: 21.6 µM (active)
outcome [2]: inactive
outcome [3]: inactive
outcome [4]: inactive
outcome [5]: inactive
outcome [6]: inactive
outcome [7]: inactive

CO/N=C(/C(=O)OC)c1ccccc1COc1ccccc1C
AC50 [8]: 9.76 µM (active)

CN(C)C(=O)Cl
AC50 [1]: 50 µM (active)
outcome [2]: inactive
outcome [4]: inactive
outcome [5]: inactive
outcome [6]: inactive
outcome [7]: inactive

Nc1ccc(Cl)cc1
AC50 [1]: 28 µM (active)
outcome [2]: inactive
outcome [3]: inactive
outcome [4]: inactive
outcome [5]: inactive
outcome [6]: inactive
outcome [7]: inactive

[N-]=[N+]=[N-]
outcome [1]: inactive
outcome [2]: inactive
AC50 [3]: 76.1 µM (active)
AC50 [4]: 88.1 µM (active)
outcome [5]: inactive
outcome [6]: inactive
AC50 [7]: 69.3 µM (active)

c1ccc(OP(Oc2ccccc2)Oc2ccccc2)cc1
AC50 [1]: 77.3 µM (active)
outcome [2]: inactive
outcome [3]: inactive
outcome [4]: inactive
outcome [5]: inactive
outcome [6]: inactive
outcome [7]: inactive

Cc1ccc(O)cc1C
outcome [2]: inactive
outcome [3]: inactive
outcome [4]: inactive
outcome [5]: inactive
outcome [7]: inactive

CC(Cl)(Cl)C(=O)O
outcome [1]: inactive
outcome [2]: inactive
outcome [3]: inactive
outcome [4]: inactive
outcome [5]: inactive
outcome [6]: inactive
outcome [7]: inactive
outcome [9]: inactive

CC(C)(C)c1ccc(O)cc1
outcome [2]: inactive
outcome [3]: inactive
outcome [4]: inactive
outcome [5]: inactive
outcome [7]: inactive

COCCOCCO
outcome [1]: inactive
outcome [2]: inactive
outcome [3]: inactive
outcome [4]: inactive
outcome [5]: inactive
outcome [6]: inactive
outcome [7]: inactive

N#Cc1c(-c2ccc(Cl)cc2)[nH]c(C(F)(F)F)c1Br
outcome [8]: inactive

CCOc1ccc(C(C)(C)COCc2cccc(Oc3ccccc3)c2)cc1
AC50 [1]: 41 µM (active)
outcome [2]: inactive
outcome [3]: inactive
outcome [4]: inactive
outcome [5]: inactive
AC50 [6]: 8.69 µM (active)
outcome [7]: inactive
